Test in all cases: NCI-60 one-dose screen, 48 h (100 = growth as untreated, 0 = no growth, -100 = all killed)
One experiment deals with HCT-15 colon. Particulars: 10 µM unless noted.
A further experiment relates to HT29 colon. Particulars: 10 µM unless noted.
For another experiment, the system named is SNB-75 CNS. Conditions: 10 µM unless noted.
The next experiment deals with SNB-19 CNS. Particulars: 10 µM unless noted.
A further experiment concerns U251 CNS. Particulars: 10 µM unless noted.
Another experiment concerns PC-3 prostate. Conditions: 10 µM unless noted.
In a further experiment the test system is SK-MEL-5 melanoma. Conditions: 10 µM unless noted.
In another experiment the test system is UACC-62 melanoma. Conditions: 10 µM unless noted.
For a further experiment, the system named is LOX IMVI melanoma. Particulars: 10 µM unless noted.
The next experiment has as its system SK-MEL-28 melanoma. Particulars: 10 µM unless noted.
For a further experiment, the system named is EKVX NSCLC. Particulars: 10 µM.
A further experiment concerns SN12C renal. Particulars: 10 µM unless noted.
In another experiment the test system is UO-31 renal. Conditions: 10 µM unless noted.
Another experiment has as its system TK-10 renal. Conditions: 10 µM unless noted.
For a further experiment, the system named is ACHN renal. Conditions: 10 µM unless noted.
Another experiment concerns CAKI-1 renal. Particulars: 10 µM unless noted.
The subject of a further experiment is A498 renal. Particulars: 10 µM unless noted.
The test system of a further experiment is CCRF-CEM leukemia. Conditions: 10 µM.
The test system of another experiment is MOLT-4 leukemia. Conditions: 10 µM unless noted.

Compounds without any hit were thinned out: in the full panel of roughly 83,000, 20% have a hit.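 For each line, cells grew in 96-well plates with the test compound present at a single concentration for 48 hours.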 Values without a mark were called inactive. Active and inactive are the calls of the source. How the source made its calls: active means growth percent below 10; inactive means the rest.

Turning to `c1ccc2[nH]c(-c3ccc(OCCCCCOc4ccc(-c5nc6ccccc6[nH]5)cc4)cc3)nc2c1`, the growth was 16.7% in the experiment with HCT-15 colon; -30.6% (active) with HT29 colon; -4.77% (active) with SNB-75 CNS; 46% in the experiment on SNB-19 CNS; -2.78% (active) with U251 CNS; -70% (active) in the experiment on PC-3 prostate. Moreover, the growth in the experiment on SK-MEL-5 melanoma was 37.7%; with UACC-62 melanoma it was 12.8%; in the experiment on LOX IMVI melanoma, -77% (active); with SK-MEL-28 melanoma it was -71.6% (active); in the experiment on EKVX NSCLC it was 87%; in the experiment on SN12C renal, 19.8%. Besides, the growth in the experiment on UO-31 renal was 78%; in the experiment with TK-10 renal, -50.9% (active); in the experiment on ACHN renal it was 35.5%; in the experiment on CAKI-1 renal, 94.1%; in the experiment with A498 renal it was 143%; with CCRF-CEM leukemia, -87.9% (active). Moreover, the growth in the experiment with MOLT-4 leukemia was -19.1% (active).

As to `Cc1nn(-c2ccccc2)c(N)c1N=C1NC(=O)/C(=C/c2ccc(Cl)cc2)S1`, the growth in the experiment on HCT-15 colon was 80.6%; with HT29 colon, 106%; with SNB-75 CNS, 58.9%; in the experiment with SNB-19 CNS it was 83.6%; in the experiment on U251 CNS, 79.1%; with PC-3 prostate, 76.8%. The growth is 92.1% in the experiment with SK-MEL-5 melanoma; 77.3% in the experiment with UACC-62 melanoma; 89.7% with LOX IMVI melanoma; 92.3% with SK-MEL-28 melanoma; 90.8% in the experiment with EKVX NSCLC; 85.8% in the experiment on SN12C renal. For the same compound, the growth in the experiment with UO-31 renal was 73%; with TK-10 renal it was 104%; in the experiment on ACHN renal it was 87.3%; with CAKI-1 renal, 66.8%; in the experiment with A498 renal, 68.6%; in the experiment with CCRF-CEM leukemia it was 68.2%. Further, the growth in the experiment on MOLT-4 leukemia was 87.9%.

For `O=C(c1ccccc1)c1ccccc1-c1ccccc1`, the growth was 17.8% in the experiment on HCT-15 colon; -25.8% (active) in the experiment on HT29 colon; 3.14% (active) in the experiment with SNB-75 CNS; 34.7% with SNB-19 CNS; 25.4% in the experiment with U251 CNS; 41.4% with PC-3 prostate. The growth was 25% in the experiment with SK-MEL-5 melanoma; 34.5% in the experiment with UACC-62 melanoma; 31.6% in the experiment with LOX IMVI melanoma; 50.1% in the experiment with SK-MEL-28 melanoma; 58.8% in the experiment with EKVX NSCLC; 31.3% in the experiment with SN12C renal. For the same compound, the growth in the experiment on UO-31 renal is 44.5%; with TK-10 renal, 8.04% (active); in the experiment with ACHN renal, 33.7%; with CAKI-1 renal it was 17.4%; in the experiment with A498 renal, 43.1%; in the experiment on CCRF-CEM leukemia it was 11%. Also, in the experiment with MOLT-4 leukemia, the growth is 30.4%.

`NNC(=O)CNc1ccc2ccccc2c1`: the growth with HCT-15 colon was 110%; in the experiment on HT29 colon, 106%; in the experiment on SNB-75 CNS, 104%; with SNB-19 CNS, 109%; in the experiment on U251 CNS it was 101%; with PC-3 prostate, 98%. The growth with SK-MEL-5 melanoma was 101%; in the experiment with UACC-62 melanoma it was 98.8%; in the experiment on LOX IMVI melanoma, 96%; in the experiment on SK-MEL-28 melanoma, 125%; in the experiment with EKVX NSCLC it was 105%; with SN12C renal, 104%. Moreover, the growth is 70.9% in the experiment with UO-31 renal; 119% in the experiment on TK-10 renal; 101% with ACHN renal; 106% in the experiment with CAKI-1 renal; 107% in the experiment with A498 renal; 101% in the experiment with CCRF-CEM leukemia. Besides, the growth in the experiment with MOLT-4 leukemia is 83.6%.

`COc1cc(-c2nn(-c3ccc(NC(=O)Nc4ccc(Cl)c(Cl)c4)cc3)cc2-c2ccncc2)ccc1Cl`: the growth with HCT-15 colon was 28.9%; in the experiment on HT29 colon it was 18.1%; in the experiment with SNB-75 CNS it was 25%; in the experiment with SNB-19 CNS, 36.9%; in the experiment on U251 CNS, 24.3%; in the experiment on PC-3 prostate, 16.9%. Further, the growth was 48% in the experiment with SK-MEL-5 melanoma; 32.8% in the experiment with UACC-62 melanoma; 20.1% in the experiment with LOX IMVI melanoma; 41.5% in the experiment with SK-MEL-28 melanoma; 33.6% in the experiment with EKVX NSCLC; 43.4% with SN12C renal. The growth in the experiment with UO-31 renal is 33.4%; with TK-10 renal, -12.6% (active); in the experiment with ACHN renal, 20.9%; with CAKI-1 renal, 30.2%; in the experiment on A498 renal it was 38.7%; in the experiment with CCRF-CEM leukemia, 11.7%. In addition, in the experiment with MOLT-4 leukemia, the growth is 9.31% (active).

`CC(=O)N1N=C(c2ccc(Cl)cc2)CC1c1cn(-c2ccccc2)nc1-c1ccc([N+](=O)[O-])cc1` (stereo not given): the growth in the experiment on HCT-15 colon was 92.6%; in the experiment with HT29 colon, 93.8%; in the experiment with SNB-75 CNS, 72.5%; in the experiment on SNB-19 CNS, 90.1%; with U251 CNS, 96.9%; with PC-3 prostate, 108%. Also, the growth in the experiment on SK-MEL-5 melanoma is 101%; in the experiment with UACC-62 melanoma it was 85.1%; in the experiment on LOX IMVI melanoma, 97.8%; with SK-MEL-28 melanoma it was 110%; in the experiment with EKVX NSCLC, 98.8%; with SN12C renal, 96.8%. In addition, the growth is 107% in the experiment with UO-31 renal; 111% in the experiment on TK-10 renal; 83.5% in the experiment on CAKI-1 renal; 109% with A498 renal; 105% with CCRF-CEM leukemia; 110% in the experiment on MOLT-4 leukemia.

As for `CCCCn1c(Cc2ccc(OC)cc2)nc2cc(OC)c(OC)cc2c1=O`, the growth in the experiment on HCT-15 colon was 93.4%; in the experiment with HT29 colon, 101%; in the experiment on SNB-75 CNS it was 87.5%; in the experiment with SNB-19 CNS, 84.7%; in the experiment on U251 CNS it was 87.8%; with PC-3 prostate, 91.8%. In addition, the growth is 36.6% in the experiment on SK-MEL-5 melanoma; 59.6% in the experiment on UACC-62 melanoma; 90.2% in the experiment with LOX IMVI melanoma; 90.6% with SK-MEL-28 melanoma; 44.8% in the experiment on EKVX NSCLC; 88.6% in the experiment on SN12C renal. Further, the growth is 74.7% in the experiment with UO-31 renal; 67.2% in the experiment with TK-10 renal; 80.9% in the experiment with ACHN renal; 62% in the experiment with A498 renal; 53.1% with CCRF-CEM leukemia; 49.1% in the experiment on MOLT-4 leukemia.

For the compound `COC(=O)c1ccc2[nH]c(O)c(C(=Nc3ccc(N(C)C(=O)CN4CCN(C)CC4)cc3)c3ccc4c(c3)OCO4)c2c1`, the growth with HCT-15 colon is 8.49% (active); in the experiment on HT29 colon, 4.28% (active); in the experiment on SNB-75 CNS, -1.84% (active); with SNB-19 CNS it was 14%; in the experiment on U251 CNS, 13.4%; in the experiment on PC-3 prostate, 19.3%. Moreover, the growth in the experiment on SK-MEL-5 melanoma was 10.1%; in the experiment with UACC-62 melanoma, 31.8%; with LOX IMVI melanoma, 6.8% (active); in the experiment on SK-MEL-28 melanoma, 20.8%; in the experiment on EKVX NSCLC, 37.3%; in the experiment on SN12C renal it was 10.9%. The growth is 14.7% with UO-31 renal; -9.95% (active) in the experiment with TK-10 renal; 8.02% (active) in the experiment with ACHN renal; 4.52% (active) in the experiment on CAKI-1 renal; -19.1% (active) with A498 renal; 4.01% (active) in the experiment on CCRF-CEM leukemia. Besides, the growth in the experiment on MOLT-4 leukemia is 0.682% (active).

The record behind these values is PubChem BioAssay (NCI).
